Only a selection was taken, and hits are over-represented in it overall.
KDM5B inh – blocks human KDM5B histone demethylase activity. KDM5B demethylase, FDH-coupled NADH fluorescence (FDH is formaldehyde dehydrogenase). Potency, µM (doses to about 57.7 µM), actives largely listed as inhibitors. 2.6% of 220,000 active. AID 1347165; active means well fitted inhibition curve with a large enough effect; further: nearly all actives have a fitted effect of over 70% in size
Target sequence (Q9UGL1 whole entry, looked up): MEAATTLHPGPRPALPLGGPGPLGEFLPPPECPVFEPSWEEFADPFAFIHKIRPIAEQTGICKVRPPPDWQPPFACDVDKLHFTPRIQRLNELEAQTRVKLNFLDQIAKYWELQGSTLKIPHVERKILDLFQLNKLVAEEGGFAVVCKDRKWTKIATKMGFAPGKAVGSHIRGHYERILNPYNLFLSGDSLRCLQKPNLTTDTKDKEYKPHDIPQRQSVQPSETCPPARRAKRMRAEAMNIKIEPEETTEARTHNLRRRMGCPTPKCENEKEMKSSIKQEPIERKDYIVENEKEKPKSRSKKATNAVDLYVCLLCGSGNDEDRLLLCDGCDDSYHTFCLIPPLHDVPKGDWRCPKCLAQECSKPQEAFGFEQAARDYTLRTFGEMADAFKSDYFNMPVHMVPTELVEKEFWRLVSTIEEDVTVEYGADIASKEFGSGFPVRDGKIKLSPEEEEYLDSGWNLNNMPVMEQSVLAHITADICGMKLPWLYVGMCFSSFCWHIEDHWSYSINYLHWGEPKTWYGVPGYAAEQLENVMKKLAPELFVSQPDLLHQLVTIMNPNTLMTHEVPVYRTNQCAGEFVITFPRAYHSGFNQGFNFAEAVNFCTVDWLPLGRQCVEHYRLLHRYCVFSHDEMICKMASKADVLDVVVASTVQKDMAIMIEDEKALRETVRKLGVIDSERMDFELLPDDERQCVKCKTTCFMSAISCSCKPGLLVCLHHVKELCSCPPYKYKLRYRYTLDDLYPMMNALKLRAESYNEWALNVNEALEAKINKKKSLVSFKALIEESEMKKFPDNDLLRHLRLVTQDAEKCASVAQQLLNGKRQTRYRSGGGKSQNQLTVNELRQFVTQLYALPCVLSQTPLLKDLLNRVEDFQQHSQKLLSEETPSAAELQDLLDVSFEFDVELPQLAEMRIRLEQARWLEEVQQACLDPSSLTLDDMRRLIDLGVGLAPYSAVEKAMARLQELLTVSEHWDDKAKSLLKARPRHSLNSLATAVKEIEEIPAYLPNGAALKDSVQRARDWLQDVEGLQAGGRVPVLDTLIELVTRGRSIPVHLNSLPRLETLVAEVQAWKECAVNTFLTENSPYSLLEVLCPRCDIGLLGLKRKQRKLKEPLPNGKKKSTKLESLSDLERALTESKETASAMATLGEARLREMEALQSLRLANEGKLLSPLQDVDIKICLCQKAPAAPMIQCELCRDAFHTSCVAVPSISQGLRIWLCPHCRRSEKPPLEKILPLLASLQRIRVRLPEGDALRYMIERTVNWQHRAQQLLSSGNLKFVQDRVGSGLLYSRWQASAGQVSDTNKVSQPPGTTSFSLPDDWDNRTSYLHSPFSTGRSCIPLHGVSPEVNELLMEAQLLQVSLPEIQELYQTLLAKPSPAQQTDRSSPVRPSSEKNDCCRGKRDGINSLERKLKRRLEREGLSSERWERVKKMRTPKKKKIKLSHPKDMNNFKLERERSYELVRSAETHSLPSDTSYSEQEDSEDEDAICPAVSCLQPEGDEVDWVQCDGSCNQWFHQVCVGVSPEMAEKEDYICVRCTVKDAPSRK
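Here, H3K4me3 peptide (12.5 µM in substrate mix) is demethylated by KDM5BΔAP, 200 nM final, after 10 min compound exposure. Formaldehyde product is coupled through FDH (0.25 U/mL in mix) to NADH fluorescence; 30-min ΔRFU feeds dose-response curves.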
Each line names hits and unclear results; the compound was inactive in the other large screens.

Cc1cc(C(=O)N2C[C@@H](CN(C)C)[C@@H](CO)C2)cs1	none
COC(=O)c1nnn(-c2cccc(C)c2)c1C(=O)OC	none
Cc1ccc(NC(=O)CCNc2c(C)nc3cnccn23)c(F)c1	KDM5B inh 25µM
CN1CCCC1COc1ccc2c(n1)CN(Cc1ccc(C(F)(F)F)cc1)C(=O)CO2 (stereo not given)	none
CC(C)NC(=O)c1cc(Cl)ccc1I	none
Cc1cc(C)cc(-n2c(SCC(=O)NCc3ccco3)nc3c([nH]c4ccccc43)c2=O)c1	none
O=C1OC2(CCNCC2)CN1Cc1cc(C(F)(F)F)ccc1F	none
Cc1cc(C)cc(C(=O)N2CCCN(S(C)(=O)=O)c3ccccc32)c1	none
O=C(c1cnco1)N(CCN1CCCCC1)CC1CCCN(C2CCCC2)C1 (stereo not given)	none
O=C(C1CC1)N1CCC(c2noc(-c3ccncc3)n2)C1 (stereo not given)	none
CC(C)(C)c1ccc(NC(=O)COc2ccccc2C#N)cc1	none
COC(=O)CC(NC(=O)Cc1ccc(OC)cc1OC)c1cccs1 (stereo not given)	none
CCC(C)(C)NC(=O)C(c1ccc(OC)cc1)N(Cc1ccc(OC)cc1)C(=O)CCC(=O)Nc1cc(C)on1 (stereo not given)	none
CCCc1noc(-c2cccn3c(CNC(=O)Cc4c[nH]c5ccccc45)nnc23)n1	KDM5B inh 20µM
COc1cc(O)ccc1CN1CCn2nnc(CCC(=O)N3CCCC3)c2C1	KDM5B inh 14µM
CCCN(C)C(=O)COc1ccc(NC(=O)C2CC2)cn1	none
COc1ccc2[nH]c3c(c2c1)CCN(C)C31CCN(C(=O)c2cn(C)cn2)CC1	KDM5B inh 25µM
CCc1ccccc1NC(=O)N1CCN(c2nnc(C)c3c(C)n(-c4ccccc4)nc23)CC1	none
Cc1nnsc1C(=O)NC(=O)Nc1ccc(F)c(Cl)c1	none
C=CCNC(=O)C1CCCN(S(C)(=O)=O)CCC(=O)NCC1 (stereo not given)	none
COc1cc(/C=C(/C#N)c2ccc(C(=O)O)cc2)cc(Cl)c1OC(C)C	none
O=C1COc2ccc(-c3ccccc3)nc2CN1Cc1ccccc1F	none
COc1ccccc1CNC(=O)c1cc2c(N3CCCC3)nc(C)cn2n1	KDM5B inh 28.2µM
O=C(O)c1cccc(C(=O)N2C[C@@H]3C[C@H](C2)c2ccc(NC(=O)c4ccco4)c(=O)n2C3)c1	none
CCn1nccc1C(=O)N1CCCC(c2nnc(CN3CCCC3)n2C)C1 (stereo not given)	none
Cc1ccc(C)c(NC(=O)Cn2c(=O)n(Cc3ccc4c(c3)OCO4)c(=O)c3ccc(C(=O)NC4CCCCC4)cc32)c1	none
Cc1ccccc1NC(=O)COc1ccc(S(=O)(=O)N2CCCC2)cc1C	none
COc1ccc(C(=O)N2CCCCCCNC(=O)[C@@H]3CCCC[C@@H]32)cn1	none
Cc1cn2nc(C(=O)NCc3cc(F)cc(F)c3)cc2c(=O)[nH]1	none
Cc1ccc(NC(=O)Cn2nc3c(cc2=O)CCCCC3)cc1C	none
Cc1cccc(-c2noc([C@@H]3Cc4nc[nH]c4CN3C(=O)C3CCCCC3)n2)c1	none
N#Cc1c(-c2ccccc2)cc(-c2cccs2)nc1SCCS(=O)(=O)Cc1ccccc1	none
O=C(NCc1ccccc1)C1CCN(c2cc(C(F)(F)F)ncn2)CC1	none
Cc1nc(-c2ccc(F)cc2)n(CC(=O)NCc2ccc3c(c2)OCO3)c(=O)c1CCO	none
O=C(C1CCOCC1)N1CCC(Oc2cccc(F)c2)C1 (stereo not given)	none
O=C(c1cccc(C(F)(F)F)c1)N1CCC(n2cnnc2C2CC2)CC1	none
Cc1cccc(CNC(=O)c2csc(N3CCN(c4ccccc4)CC3)n2)c1	none
O=c1c2ccccc2ncn1Cc1ccccc1	none
COc1cccc(-c2cc(C3CCN(C(=O)Nc4ccc(C)cc4C)CC3)[nH]n2)c1	none
COc1ccc(-c2nc(C)nc3c2CCN(C(=O)c2ccccc2)CC3)cc1	none
Cc1c(-c2ccc(F)cc2)[nH]c2ccc(CNC(=O)CN3CCOC3=O)cc12	KDM5B inh 28µM
CCc1noc(C)c1C(=O)N[C@H](c1ccc2c(c1)CCO2)C1CC(O)C1 (stereo not given in full)	none
CCOC(=O)C1CC1CN1CCCC2(Cc3ccccc3CNC2=O)C1 (stereo not given)	none
O=C(Nc1ccc2[nH]ncc2c1)c1nn(-c2ccccc2)c(=O)c2ccccc12	none
CN(C)CCNC(=O)CN1N=C(c2ccccc2)CCC1=O	none
CC(C)(Oc1nn(CC2CCOCC2)c2ccccc12)C(=O)NC1CCOCC1	KDM5B inh 35.5µM
CCN1CCN(c2cc(C)c3cc(NC(=O)c4cc(Br)ccc4Cl)ccc3n2)CC1	none
Cc1cccc(CNC(=O)CCn2ccn3nc4c(c3c2=O)CCCC4)c1	none
COc1ccc(-c2nnc3ccc(NCC(C)C)nn23)nc1	KDM5B inh 35µM
CSc1ccc(-c2ccccc2CN)cc1	none
COC(=O)CNC(=O)c1cc(-c2ccc(Cl)cc2Cl)c2cccn2n1	none
CC(C)CNC(=O)C1(CCO)CCN(Cc2ccccc2)C1 (stereo not given)	none
COCC(=O)NC1CCN(c2ccccc2S(=O)(=O)C(F)(F)F)CC1	none
O=C1CC2CCN(C(=O)c3ccccc3)CC2CCN1 (stereo not given)	KDM5B inh 28.2µM
O=C(NCc1noc(Cc2cccs2)n1)C1COc2ccccc2C1 (stereo not given)	none
CCc1noc(-c2cn(C3CCN(C(=O)c4ccccc4)CC3)nn2)n1	none
CN1Cc2ccc(N3CCOCC3)nc2C(C)(C(=O)NCCCn2ccnc2)C1 (stereo not given)	KDM5B inh 31.6µM
Cc1ncsc1CCC(=O)N(C)Cc1csc(-c2ccccc2)n1	none
Cc1c(-c2ccccc2F)[nH]c2ccc(CNC(=O)CCc3cnccn3)cc12	KDM5B inh 13µM
COc1ccc(C(=O)N(Cc2cc(OC)c(OC)c(OC)c2)c2ccccn2)cc1	none
O=C(Nc1ccc(Cl)cc1Cl)c1cc(S(=O)(=O)N2CCc3ccccc32)ccc1F	none
CCCCN(C)c1nnc(NC(=O)Nc2cc(Cl)c(OC)cc2OC)s1	none
CCOc1ccc(-c2nc(C3CC(=O)N(c4ccc(Cl)cc4)C3)no2)cc1 (stereo not given)	KDM5B inh 32µM
CC(C)(Oc1nn(CC2CCOCC2)c2ccccc12)C(=O)NCCc1ccccc1	KDM5B inh 35.5µM
CCOCC1(C)COc2ccc(C(=O)N(C)c3ccccc3)cc2N1 (stereo not given)	none
CS(=O)(=O)N1CCCC(C(=O)NCCCN2CCCc3ccccc32)CCNC(=O)CC1 (stereo not given)	KDM5B inh 32µM
O=S(=O)(c1ccc2oc(Nc3ccc(F)c(F)c3)nc2c1)N1CCCCC1	none
Cc1c(CC(=O)NCCCn2ccnc2)c(=O)oc2cc(O)ccc12	none
Cc1ccc(NC(=O)C2CC(=O)NC(Nc3nc(C)c4ccccc4n3)=N2)cc1Cl (stereo not given)	none
O=C1CO[C@H]2CN(c3ncccn3)C[C@H]2N1CC1CCCCC1	KDM5B inh 35.5µM
Cn1c(SCC(=O)NCc2ccccc2CN2CCOCC2)nnc1-c1ccc(C(C)(C)C)cc1	none
CCn1c(=O)c2sccc2n2c(CCC(=O)NCc3ccc(Cl)cc3)nnc12	none
CN(C)c1ccc(-c2nnnn2[C@H]2CO[C@H]3[C@@H]2OC[C@H]3O)cc1	none
CCc1ccc(CN2C[C@@H]3C(=O)N(Cc4ccc5c(c4)OCO5)C(=O)[C@@H]3C2)cc1	none

Compound activity (PubChem BioAssay)
